Reference: PubChem BioAssay AID624297 (National Center for Advancing Translational Sciences (NCATS), 2012)
Values joined by “and” are separate entries in the source; they are usually repeats but may differ in a detail not shown here. Equal values may be shown once. Hit rate of the full screen: of about 340,000 compounds, about 6,200 (1.8%) were called active. About 10% were inconclusive and are not listed. Calls follow the shape of the dose curve; as a rule, active = well fitted activation curve with a large enough effect; inconclusive = small, poorly fitted or top-dose-only effect; inactive = no such curve, though single readings can be large or run the other way. What follows is part of a selection rich in actives, with near analogues and random picks from the rest. A call without a number means that no potency is given here. Some compounds were tested as several samples or in several runs, with calls that do not always agree.

Assay: A quantitative high throughput screen for small molecules that induce DNA re-replication in SW480 colon adenocarcinoma cells. Also: nearly all actives have a fitted effect of over 55% in size.
Conditions: Hoechst DNA content imaging, 48 h; series mostly up to 46.1 µM
Text: H Molecular Libraries Probe Production Network [MLPCN] NIH Chemical Genomics Center [NCGC] MLPCN Grant: Fast Track K99 CA136555 Assay Provider: Melvin DePamphilis, NICHD, NIH Assay Overview Eukaryotic cells normally restrict genome duplication to once per cell division. When this process is aberrant, DNA re-replication occurs when cells reinitiate DNA replication before the first round of replication is complete. DNA re-replication induces the DNA damage response, arrests cell proliferation, and triggers apoptosis. The cell cycle components cyclin A, Cdt-1, Cdc6 and geminin are critical regulators of this process and their misregulation results in DNA re-replication in normal and cancer cells. To identify compounds that induce re-replication in normal cells, an image-based assay was used to measure DNA content of nuclei, as detected by the fluorescent DNA binding dye, Hoechst. Cell nuclei were imaged by a fluorescence scanning plate imager and compounds that induce DNA re-replication were identified by the increase of nuclei with elevated fluorescence intensity
For screening, 250 cells in 5 uL/well were dispensed into black clear 1536-well plates (Aurora) using a solenoid-based dispenser. Following transfer of 23 nL compound or DMSO vehicle by a pin tool, the plates were incubated 48 hr at 37 C and 5% CO2. After addition of 1 uL/well Hoescht stain, the plates were incubated 40 min at 37 C, 5% CO2 and total intensity of fluorescent objects (nuclei) were enumerated by an Acumen Explorer Ex3 (TTP LabTech) fluorescence scanning plate imager (405 nm excitation, 500-530 nm emission). Keywords: NIH Roadmap, MLPCN, MLI, MLSMR, qHTS, NCGC, DNA replication, cancer
Potency is read from the fitted curve at half-maximal effect.

Compound | Potency | re-replication activation
Cc1ccc(C(=O)NC(=S)NCCN2CCOCC2)cc1 | inactive | 
C/C(=N\Nc1cccc(C(=O)O)c1)c1ccc2c(c1)Nc1ccccc1S2 | 8.2 µM (active) | 
CCCN(CC(=O)Nc1ccccc1C)C(=O)c1ccc(OCC(=O)N2CCOCC2)c(OCC)c1 | inactive | 
Oc1c(Cl)cc(Cl)c(Cl)c1Cc1c(O)c(Cl)cc(Cl)c1Cl | inactive and 16.4 µM (active) | 
OCCN1CCN(CCO)C1=S | inactive | 
O=S1(=O)CCOC[C@H](Cc2ccccc2)N1Cc1ccccc1Br | inactive | 
C=CC[C@@H](Cc1ccc(F)cc1)C(=O)OC[C@H]1CCCN1C(=O)[C@H](CC=C)CC(=O)N(CCO)Cc1ccccc1 | inactive | 
Cc1ccc(OCCCn2c(=O)oc3ccccc32)cc1 | inactive | 
Cc1ccnc(NC(=O)c2ccoc2C)c1 | inactive | 
CC(C)Cn1cnc2c(SCc3ccc(Cl)cc3)nc(N)nc21 | inactive | 
Cc1ccc(OCCNC(=O)c2cccc(S(=O)(=O)N3CCN(Cc4ccccc4)CC3)c2)cc1 | inactive | 
CN1C(c2ccc(F)cc2)=CS/C1=C(/C#N)c1nnc2n1-c1ccccc1SC2 | inactive | 
O=C(COC(=O)c1ccc([N+](=O)[O-])o1)NC12CC3CC(CC(C3)C1)C2 | inactive | 
O=C(COC(=O)/C=C/c1ccc(Br)o1)Nc1cccc(S(=O)(=O)N2CCOCC2)c1 | inactive | 
C(=N/Nc1cc(N2CCOCC2)nc(N2CCOCC2)n1)/c1ccccc1 | 5.8 µM (active) | 
C=CC(=O)Nc1ccc(Nc2ccnc(Nc3ccc(N4CCN(C)CC4)cc3)n2)cc1 | inactive | 
Cc1cc(Nc2cc(N3CCN(C)CC3)nc(Sc3ccc(NC(=O)C4CC4)cc3)n2)n[nH]1 | 0.259 µM (active) | 
CCOC(=O)c1ccc(NC(=O)c2cccnc2)cc1 | inactive | 
O=[N+]([O-])c1ccccc1/C=C/CN1CCC(O)CC1 | inactive | 
C=CCn1c(=O)n(C)c2c(=O)n(C)c(=O)n(C)c21 | inactive | 
O=[N+]([O-])c1cc2ccccc2nc1-c1ccccc1 | inactive | 

Compound | Potency | re-replication activation
Cc1ccc(-c2cc(=O)c3ccc(Cl)cc3[nH]2)cc1 | inactive | 
Cc1cccc(C(=O)OCC(=O)NC(C)C2CC3CCC2C3)c1O (configuration not stated) | inactive | 
C=CCN1C=C(C(=O)c2ccccc2)C(=O)CC1 | inactive | 
COc1ccccc1C(=O)OCC(=O)Nc1cccc(S(=O)(=O)NC2=NCCCCC2)c1 | inactive | 
O=C1NCC(c2ccccc2)(c2ccccc2)C(=O)N1 | inactive | 
Cc1cc(NC(=O)CSc2nnc(-c3ccco3)n2N)no1 | inactive | 
COc1cccc2c1C(=O)c1c(O)c3c(c(O)c1C2=O)CC(O)(C(C)=NNC(=O)c1ccc(Cl)c(Cl)c1)CC3OC1CC(N)C(O)C(C)O1 (configuration not stated) | inactive | 
Cc1cccc(Nc2nc(-c3ccccc3)cs2)n1 | inactive | 
CCC(=O)/C(=C(/O)c1ccccc1)c1nc2ccccc2[nH]1 | inactive | 
Cc1cc(C(=O)Nc2c(C)n(C)n(-c3ccccc3)c2=O)cs1 | inactive | 
COc1cc(C2/C(=C(\O)c3ccc4c(c3)CC(C)O4)C(=O)C(=O)N2Cc2ccco2)ccc1O (configuration not stated) | 0.517 µM (active) | 
CC(=O)N(O)CCCCCNC(=O)CCC(=O)N(O)CCCCCNC(=O)CCC(=O)N(O)CCCCCNC(=O)CCC(=O)O | inactive | 
CN1C=CC=C/C1=C1\SC(=S)N(Cc2ccccc2)C1=O | 23.1 µM (active) | 
CC1=CC(C)(C)Nc2ccc(OC(=O)CN3C(=O)C4CCCCC4C3=O)cc21 (configuration not stated) | 20.6 µM (active) | 
COc1ccc(-c2cc(C(F)(F)F)nc(S(C)(=O)=O)n2)cc1OC | 4.11 µM (active) | 
O=C1NC[C@@H](c2ccccc2)OC(=O)[C@H](Cc2ccc(F)cc2)CC/C=C/C[C@H]1CC(=O)N(CCO)Cc1ccccc1 | inactive | 
O=C(CN1C(=O)NC2(CCOc3ccccc32)C1=O)Nc1cccc([N+](=O)[O-])c1 (configuration not stated) | inactive | 
Cc1ccc(OCC(=O)Nc2ccc(N3CCN(C(=O)c4ccco4)CC3)cc2)c(C)c1 | inactive | 
Oc1ccc(N=Cc2sc3ccccc3c2Cl)cc1 | 9.2 µM (active) | 
COc1cccc(NC(=O)CN(C)C(=O)/C=C/c2cn(-c3ccccc3)nc2-c2cccs2)c1 | inactive | 
O=C(Cc1ccc(Br)cc1)N1CCN(c2ccccn2)CC1 | inactive | 

Compound | Potency | re-replication activation
O=C(CSc1ncn[nH]1)Nc1ccc(Br)cc1Br | inactive | 
C[C@@H]1NS(=O)(=O)c2cc(Cl)ccc2O[C@@H]1c1ccccc1 | inactive | 
Cc1nc(N)nc(Cl)c1CCC1OCCO1 | inactive | 
CCC(CO)Oc1cc(NC(=O)c2cccc3ccccc23)c2ncn(C(C)C)c2c1 (configuration not stated) |  | -5.66% [at 9.22 µM] (inactive)
Cc1cc([N+](=O)[O-])ccc1NS(=O)(=O)c1ccccc1 | inactive | 
CCCCCCCCNS(=O)(=O)CCNC1CCCCC1 | inactive | 
CCn1c(=S)[nH]c2cc(S(=O)(=O)N3CCOCC3)ccc21 | inactive | 
O=C1C=CN2CCCC2CC1 (configuration not stated) | inactive | 
COc1cc2[nH]c(O)c(C=O)c2cc1OC | inactive | 
CCC1([N+](=O)[O-])COC(c2ccc(C)cc2)OC1 (configuration not stated) | inactive | 
C=CC(COCc1ccccc1)N(CC(=O)OC)S(=O)(=O)c1cc(Br)ccc1OC (configuration not stated) |  | 4.23% [at 9.22 µM] (inactive)
Nc1ccc2c(c1)C(O)c1ccc(Cl)cc1-2 (configuration not stated) | inactive | 
Cc1noc(C)c1C(=O)NCCc1ccc(S(N)(=O)=O)cc1 | inactive | 
COc1cc(/C=N\NC(=O)c2nonc2N)c(OC)cc1Br | 0.291 µM (active) | 
O=C(CC(O)(C(F)(F)F)C(F)(F)F)Nc1ccc(Cl)c(Cl)c1 | 14.6 µM (active) | 
COc1cc(C(=O)NC2CCN(C)CC2)ccc1Nc1ncc2c(n1)N(C1CCC(O)CC1)CCC(=O)N2C (configuration not stated) | inactive | 
CCOc1ccc(NC(=O)CSc2nc3ccccc3c(=O)n2Cc2cccs2)cc1 | 1.64 µM (active) | 
O=C(NCc1ccc2c(c1)OCO2)c1cc(F)c(F)cc1Cl | inactive | 
O=C(Nc1ccc(O)cc1)c1ccccc1O | inactive | 
COc1ccc(C(=O)CSc2nc(C)cc(C)n2)cc1[N+](=O)[O-] | inactive | 
